Reference: the supplement of paper PMC4166925
± gives the standard deviation of the averaged measurements. Whole data set: some 33,000 sequences, median “E-score (dimensionless, -0.5 to 0.5)” near -0.049, cut for the highest 2% near 0.37. The full list was thinned out, with the highest values kept by preference.

What follows are sequences tested on T1, PmTbr T-box DNA-binding domain (GST fusion) (assay: PBM E-score of 8-mer (E-score (dimensionless, -0.5 to 0.5)); Tbr is Tbrain of the sea star Patiria miniata (Pm) or the sea urchin Strongylocentrotus purpuratus (Sp); higher = stronger binding preference). Conditions: the construct has about 5 more residues each side.
T1 sequence: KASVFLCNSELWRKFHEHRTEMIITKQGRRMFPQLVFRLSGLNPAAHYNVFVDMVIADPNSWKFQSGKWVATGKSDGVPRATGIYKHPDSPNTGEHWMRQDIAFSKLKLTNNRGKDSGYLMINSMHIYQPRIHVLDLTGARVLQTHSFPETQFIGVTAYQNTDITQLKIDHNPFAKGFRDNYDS
Method: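 Universal protein-binding microarray (Agilent AMADID 016060, 60-bp probes with a 35-bp variable region) incubated with 200 nM GST-fused Patiria miniata Tbr T-box DNA-binding domain (residues 272-466) in PBS pH 7.5. Scored for every ungapped 8-mer (given with its reverse complement) by the Universal PBM Analysis Suite as E-score (modified Wilcoxon-Mann-Whitney enrichment, range -0.5 to 0.5; >0.45 counts as bound) and Z-score of median probe intensity. Two replicate arrays (datasets 1 and 2).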
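Also: 200 nM protein in PBS on universal arrays averaged over duplicate arrays.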

| Sequence | PBM E-score of 8-mer |
| --- | --- |
| AGTTGTCA | 0.4064 ± 0.0017 |
| ATGTCAAG | -0.0802 ± 0.059 |
| ACCACTCC | 0.0476 ± 0.03 |
| CATTCAGG | 0.0358 ± 0.077 |
| TATGGTGA | 0.074 ± 0.043 |
| AAGTGATA | 0.37 ± 0.025 |
| CGCTTGAG | -0.0499 ± 0.011 |
| CGTGAAAA | 0.338 ± 0.026 |
| CCCACCCA | 0.0945 ± 0.0051 |
| ATGCTAAC | 0.0631 ± 0.061 |
| AACGTGCG | 0.345 ± 0.029 |
| ATCGTCAT | -0.0319 ± 0.033 |
| CACTTTCG | 0.258 ± 0.004 |
| AACGCCTT | 0.3747 ± 0.00064 |
| AGCGAACG | 0.0481 ± 0.02 |
| CCCACGCC | 0.08239 ± 0.00072 |
| ATACCTAT | -0.0294 ± 0.018 |
| CGATTCAC | 0.143 ± 0.0046 |
| CTCACCTC | 0.449 ± 0.009 |
| CTGTGGAC | -0.104 ± 0.0043 |
| AGCAAACA | 0.0237 ± 0.023 |
| CGATCCAG | -0.0702 ± 0.018 |

| Sequence | PBM E-score of 8-mer |
| --- | --- |
| AATTCGCA | 0.339 ± 0.032 |
| AGCTTCAT | -0.00536 ± 0.11 |
| AAGTGTGT | 0.34 ± 0.03 |
| GATTTTGC | 0.189 ± 0.061 |
| GACACCCC | 0.409 ± 0.031 |
| ATCACCGG | -0.319 ± 0.02 |
| GTCCCCAA | -0.071 ± 0.1 |
| AAATAGGT | 0.0404 ± 0.07 |
| GAACACCC | 0.1762 ± 0.00083 |
| CACCTTGA | 0.383 ± 0.017 |
| CTTGCGAA | 0.328 ± 0.029 |
| CGAGGAGC | -0.0722 ± 0.028 |
| CGATAAGC | 0.124 ± 0.049 |
| AGAGGGTC | -0.202 ± 0.011 |
| GCACCTGC | 0.395 ± 0.018 |
| GAAGCTCC | -0.342 ± 0.041 |
| TCTGTCAA | 0.152 ± 0.039 |
| AAGGTGCT | 0.441 ± 0.0066 |
| AAGTGATG | 0.28 ± 0.0076 |
| GACGACAC | 0.305 ± 0.034 |
| AGATAGTC | -0.0975 ± 0.03 |
| GCATCTGA | -0.0824 ± 0.1 |

| Sequence | PBM E-score of 8-mer |
| --- | --- |
| CGTCACAC | 0.433 ± 0.017 |
| CCCTCTCG | 0.0695 ± 0.027 |
| GGTCGCAC | 0.373 ± 0.018 |
| GCGTGACA | 0.365 ± 0.0062 |
| AGCGAAAG | -0.0461 ± 0.031 |
| CACACCAA | 0.3718 ± 0.0018 |
| AGTAGGTG | 0.4125 ± 0.00071 |
| GAAATTAA | -0.113 ± 0.044 |
| CACAGGTG | 0.461 ± 0.0062 |
| GCAGGTGA | 0.4392 ± 0.002 |
| CGAGGTCA | 0.0395 ± 0.11 |
| CACACAGG | 0.119 ± 0.044 |
| CAAGGTGG | 0.323 ± 0.03 |
| CGCGAACC | 0.328 ± 0.0044 |
| GAGTTACA | 0.0401 ± 0.024 |
| GTCACACA | 0.3901 ± 0.0019 |
| GGGGGTGA | 0.2941 ± 0.0011 |
| AGGGGGAA | -0.14 ± 0.053 |
| ATGTGCGC | 0.138 ± 0.0009 |
| AACACTCC | 0.288 ± 0.029 |
| ATGTTTCA | -0.174 ± 0.074 |
| GAGGTGCA | 0.367 ± 0.0099 |

| Sequence | PBM E-score of 8-mer |
| --- | --- |
| AGCTGGGC | -0.222 ± 0.056 |
| TGCGAACA | 0.396 ± 0.0075 |
| GAGTGACC | -0.0846 ± 0.0063 |
| GAGCCATC | -0.0135 ± 0.0062 |
| ATGTCATC | -0.0845 ± 0.035 |
| CCACTTAG | -0.0105 ± 0.01 |
| TACAACGA | -0.18 ± 0.034 |
| CATAACAC | 0.42 ± 0.0089 |
| TTCGCGAA | 0.3702 ± 0.0034 |
| GGTAAACC | 0.131 ± 0.039 |
| AAGCGAAT | -0.167 ± 0.0081 |
| CGGGCAAG | -0.0794 ± 0.036 |
| GAGGTGGA | 0.0566 ± 0.0027 |
| CCCCTACG | -0.0948 ± 0.0047 |
| CACACCAC | 0.406 ± 0.012 |
| CCAGAGGC | 0.0947 ± 0.07 |
| ATTTGGTC | -0.154 ± 0.024 |
| ATTAGCAA | 0.12 ± 0.092 |
| CACCACAG | 0.131 ± 0.004 |
| GAACTACA | 0.0281 ± 0.036 |
